About 83,000 compounds went through this panel and 20% of them were active in at least one assay; those are over-represented in the sample as a whole.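 Cells were grown in 96-well plates and exposed to the test compound at a single concentration for 48 hours; results are reported as percent growth, with values below 10 considered active.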 Activity calls are given as the source filed them.
test system: HL-60(TB) leukemia; experiment: NCI-60 one-dose screen, 48 h (100 = growth as untreated, 0 = no growth, -100 = all killed); conditions: 10 µM unless noted

Row | SMILES | growth
1 | O=C(Nc1ccc(N2CCNCC2)cc1)c1[nH]ncc1Nc1cc(Oc2ccccc2)ncn1 | -49.6% (active)
2 | COC(=O)c1nc(-c2ccccc2)oc1S(=O)(=O)n1nc(C)cc1N | 7.17% (active)
3 | Cc1ccc(-c2nc(/C=C3/C(=O)Nc4ccc(F)cc43)c3ccccn23)cc1 | 110% (inactive)
4 | COc1cc(C2NC(c3cc(OC)c(OC)c(OC)c3)C(C#N)(C#N)C2(C#N)C#N)cc(OC)c1OC (stereo not given) | 89.3% (inactive)
5 | Cc1ccc(NC(=O)c2sc3nc4c(cc3c2N)C(=O)CCC4)cc1C | -10.6% (active)
6 | NNC(=O)CSc1nc2scc(-c3ccccc3)c2c(=O)n1-c1ccccc1 | 84% (inactive)
7 | OCCCc1ccccc1 | 99% (inactive)
8 | O=C(OCc1ccccc1)n1nnc2ccccc21 | 111% (inactive)
9 | CN1C(=O)N2CN3CCCN(C3)CN3C(=S)NC1C23 (stereo not given) | 99.8% (inactive)
10 | COC(=O)c1nc(-c2ccccc2)oc1S(=O)(=O)N(C)CCO | -24.6% (active)
11 | N#CC1=C(NC=O)Oc2c(ccc3ccccc23)C1c1ccccc1 (stereo not given) | 18.1% (inactive)
12 | COc1ccc(NC(=O)/C=C/c2ccc(Cl)c(Cl)c2)cn1 | 61.5% (inactive)
13 | CCC(CO)Nc1nc2ccc(Cl)cc2c2ccccc12 (stereo not given) | 25% (inactive)
14 | O=[N+]([O-])c1ccccc1Nc1ccc2ccccc2c1 | 93.5% (inactive)
15 | NNC(=O)CNC(=O)Nc1n[nH]c(=S)s1 | 107% (inactive)
16 | O=C(Nc1cccc(-n2cc(-c3ccncc3)c(-c3cc(O)cc(Cl)c3)n2)c1)c1ccc(N2CCOCC2)c(C(F)(F)F)c1 | -46.4% (active)
17 | CC(=O)SC1CC(=O)C=C2CCC3C4CCC(=O)OC4(C)CCC3C21C (stereo not given) | 103% (inactive)
18 | C=C(C)[C@@H]1CC[C@]2(C(=O)N3CCN(C)CC3)CC[C@]3(C)[C@H](CC[C@@H]4[C@@]5(C)C/C(=C/c6ccncc6)C(=O)C(C)(C)[C@@H]5CC[C@]43C)[C@@H]12 | -21.7% (active)
19 | COc1ccc(-c2nc3sccn3c2/C=C/C(=O)c2cc(OC)c(OC)c(OC)c2)cc1 | 56.5% (inactive)
20 | CC1(/C=C/c2ccc(-c3ccccc3)cc2)CCn2cnc3ncnc(c32)N1O (stereo not given) | 2.02% (active)

Row | SMILES | growth
21 | O=C1c2c(c3c4ccccc4[nH]c3c3ccc4ccccc4c23)C(=O)N1CCN1CCOCC1 | 53.6% (inactive)
22 | CNc1ccc(Br)cc1-c1n[nH]c(=O)[nH]c1=O | 104% (inactive)
23 | O=C(Nc1ccc2ncnc(Nc3ccc(Oc4cccc(F)c4)c(Cl)c3)c2c1)c1ccc(CN2CCOCC2)cc1 | -11.3% (active)
24 | CCOC(=O)CCC[P+](c1ccccc1)(c1ccccc1)c1ccccc1 | 37.7% (inactive)
25 | CC(C)=CC(=O)OCC(=O)O[C@@H]1C[C@]2(C(C)C)O[C@@]1(C)[C@@H]1CC[C@@H](C)[C@H]1[C@@H]2OC(=O)/C=C/c1ccccc1 | 85% (inactive)
26 | CC(C)(C)CC(C)(C)Nc1c(-c2c(O)c3ccccc3oc2=O)nc2sccn12 | 99.7% (inactive)
27 | CN1CCN(CCCOC(=O)c2c3c(n4ccccc24)C(=O)c2ncccc2C3=O)CC1 | 30% (inactive)
28 | COc1c(Cl)ccc2c(-c3nc4cc(Cl)c(F)cc4s3)cc(=O)oc12 | -18.1% (active)
29 | CCOC(=O)c1ccc(N=Cc2sc(=O)[nH]c2O)cc1 | 101% (inactive)
30 | CCSc1cnnc2ccccc12 | 91.5% (inactive)
31 | O=c1[nH]nc(SC2CCCCC2)c(=O)[nH]1 | 108% (inactive)
32 | CCOC(=O)CC1CSC(N/N=C/c2ccc(F)c(Br)c2)=N1 (stereo not given) | 93.6% (inactive)
33 | COC(=O)c1oc2c(C(=O)/C=C/c3ccc(OC)cc3)c(OCCN3CCOCC3)ccc2c1C | -24.1% (active)
34 | CNS(=O)(=O)Oc1ccc(-c2sc3cc(OS(=O)(=O)NC)ccc3c2C(=O)c2ccc(OCCN3CCCCC3)cc2)cc1 | 94.8% (inactive)
35 | Cc1nc2sc(C(=O)Nc3ccccc3)c(N)c2cc1C(O)c1ccccc1 (stereo not given) | -54% (active)
36 | CCOC(=O)c1ccc2c(c1)c1c(C)c3ccncc3c(C)c1n2C | 3.93% (active)
37 | NC(=O)SCC(=O)NNc1ccccc1 | 101% (inactive)
38 | Cc1oc2ccc(O)c(CN3CCCCCC3)c2c1C(=O)Nc1ccc(C(F)(F)F)cc1 | 83% (inactive)
39 | BrC(Br)(Br)c1cnc2ccccc2n1 | -38.1% (active)
40 | Cc1cc2ccccc2c[n+]1CC(=O)c1ccc(-c2ccccc2)cc1 | 22.5% (inactive)

— PubChem BioAssay (NCI)
